# In PubChem BioAssay (EPA / NIEHS):
# Results filed as inconclusive are left out. Active and inactive are the calls of the source. Rule for the calls: active = hit-call score of the fitted dose curve at least 0.9, where 1 is the maximum; inconclusive = response in the unintended direction; inactive = score below 0.9.
# What was measured:
# [1] = target: human Phosphodiesterase 4A1 (PDE4A1), PDE4A (gene 5141) (UniProt P27815); assay: NVS_ENZ_hPDE4A1: NovaScreen (NVS) Enzymatic Assay for human Phosphodiesterase 4A1 (PDE4A1) (AID 2283191)
# Chain of human Phosphodiesterase 4A1 (PDE4A1), PDE4A (gene 5141) (P27815 whole entry, looked up): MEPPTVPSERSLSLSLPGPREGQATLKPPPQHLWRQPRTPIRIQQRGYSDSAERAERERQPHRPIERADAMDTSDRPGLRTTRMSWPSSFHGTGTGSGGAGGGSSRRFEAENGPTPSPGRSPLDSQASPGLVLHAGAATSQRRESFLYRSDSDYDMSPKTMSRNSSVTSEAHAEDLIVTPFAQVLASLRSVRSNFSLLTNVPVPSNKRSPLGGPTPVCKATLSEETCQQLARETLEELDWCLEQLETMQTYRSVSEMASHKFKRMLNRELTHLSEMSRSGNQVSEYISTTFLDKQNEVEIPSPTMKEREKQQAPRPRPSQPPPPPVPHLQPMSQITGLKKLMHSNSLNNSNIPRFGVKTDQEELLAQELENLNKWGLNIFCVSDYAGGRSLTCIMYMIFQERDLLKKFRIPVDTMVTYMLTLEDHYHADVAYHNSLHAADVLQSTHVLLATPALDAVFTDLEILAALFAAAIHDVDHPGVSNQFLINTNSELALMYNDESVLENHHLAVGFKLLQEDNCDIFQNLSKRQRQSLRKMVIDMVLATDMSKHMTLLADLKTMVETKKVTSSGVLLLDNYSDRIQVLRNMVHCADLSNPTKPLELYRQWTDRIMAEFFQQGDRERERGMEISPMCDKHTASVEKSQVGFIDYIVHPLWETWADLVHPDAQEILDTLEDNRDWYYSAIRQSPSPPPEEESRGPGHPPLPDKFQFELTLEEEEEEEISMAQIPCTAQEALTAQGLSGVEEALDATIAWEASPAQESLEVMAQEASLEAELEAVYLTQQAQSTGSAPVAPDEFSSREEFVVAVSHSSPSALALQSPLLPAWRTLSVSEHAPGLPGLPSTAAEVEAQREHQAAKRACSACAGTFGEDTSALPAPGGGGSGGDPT
# Summary of the method: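 Cell-free recombinant human PDE4A1 with fluorescent substrate; product separated by electrophoretic mobility shift, 1 h. Screened at 25 uM, then up to 50 uM in concentration-response; loss of signal fitted against DMSO.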
# [2] = target: human Phosphodiesterase 5 (PDE5), PDE5A (gene 8654) (UniProt O76074); assay: NVS_ENZ_hPDE5: NovaScreen (NVS) Enzymatic Assay for human Phosphodiesterase 5 (PDE5) (AID 2283194)
# Summary of the method: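 Recombinant human PDE5 with specific substrate, read 1 h after dosing by fluorescence with electrophoretic mobility-shift separation of substrate and product. Initial single-concentration duplicate screen at 25 uM, actives followed in concentration series; loss of activity versus DMSO.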
# [3] = target: Tyrosine-protein phosphatase non-receptor type 14 (Homo sapiens) (UniProt Q15678); assay: NVS_ENZ_hPTPN14: NovaScreen (NVS) Enzymatic Assay for human Protein Tyrosine Phosphatase Non-receptor Type 14 (PTPN14) (AID 2283206)
# Summary of the method: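 Cell-free recombinant human PTPN14 with fluorescent substrate, read 0.5 h after dosing by fluorescence and electrophoretic mobility shift separating substrate from product. Primary screen at 25 uM in duplicate; hits run to 50 uM maximum; loss of signal versus DMSO.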
# [4] = target: human Matrix Metalloproteinase-3 (MMP3), MMP3 (gene 4314) (UniProt P08254); assay: NVS_ENZ_hMMP3: NovaScreen (NVS) Enzymatic Assay for human Matrix Metalloproteinase-3 (MMP3) (AID 2283185)
# Chain of human Matrix Metalloproteinase-3 (MMP3), MMP3 (gene 4314) (P08254 whole entry, looked up): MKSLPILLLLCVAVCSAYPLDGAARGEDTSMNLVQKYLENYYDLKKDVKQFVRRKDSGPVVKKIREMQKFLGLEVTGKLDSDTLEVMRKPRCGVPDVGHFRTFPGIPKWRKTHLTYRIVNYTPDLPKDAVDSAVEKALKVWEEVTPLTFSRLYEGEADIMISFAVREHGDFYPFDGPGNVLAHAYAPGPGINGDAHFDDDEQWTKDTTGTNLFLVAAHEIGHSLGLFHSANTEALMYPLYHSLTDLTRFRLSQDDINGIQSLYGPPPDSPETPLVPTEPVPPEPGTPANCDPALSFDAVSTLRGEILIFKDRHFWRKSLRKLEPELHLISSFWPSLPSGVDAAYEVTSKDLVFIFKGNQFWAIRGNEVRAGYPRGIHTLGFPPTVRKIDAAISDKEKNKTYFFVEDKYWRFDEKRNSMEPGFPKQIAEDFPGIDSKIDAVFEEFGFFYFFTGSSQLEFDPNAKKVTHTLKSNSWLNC
# Summary of the method: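 Cell-free recombinant human MMP3 activity, fluorescence intensity read 1 h after dosing. Primary screen duplicate at 25 uM, actives retested in concentration series; loss of signal vs DMSO baseline.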
# [5] = target: human Mitogen- and Stress-activated Protein Kinase-1 (Msk1), RPS6KA5 (gene 9252) (UniProt O75582); assay: NVS_ENZ_hMsk1: NovaScreen (NVS) Enzymatic Assay for human Mitogen- and Stress-activated Protein Kinase-1 (Msk1) (AID 2283187)
# Summary of the method: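 Recombinant kinase with fluorescent substrate; product separated by electrophoretic mobility shift, read 1 h after dosing. Screened in duplicate at 25 uM; hits (e.g. ≥30% inhibition) tested in concentration–response up to 50 uM. DMSO baseline.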
# [6] = target: cAMP-dependent protein kinase catalytic subunit alpha (Homo sapiens) (UniProt P17612); assay: NVS_ENZ_hPKA: NovaScreen (NVS) Enzymatic Assay for human Protein Kinase A (PKA) (AID 2283192)
# Summary of the method: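 Recombinant human PKA with specific fluorescent substrate, product separated by electrophoretic mobility shift, read 1 h after dosing. Primary screen at 25 uM in duplicate; actives then run in concentration-response up to 50 uM, activity relative to DMSO.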
# [7] = target: Tyrosine-protein phosphatase non-receptor type 13 (Homo sapiens) (UniProt Q12923); assay: NVS_ENZ_hPTPN13: NovaScreen (NVS) Enzymatic Assay for human Protein Tyrosine Phosphatase Non-receptor Type 13 (PTPN13) (AID 2283205)
# Summary of the method: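 Cell-free assay of recombinant human PTPN13 with a fluorescent substrate, product separated by electrophoretic mobility shift and read 0.5 h after dosing. Primary screen at 25 uM in duplicate, then concentration-response up to 50 uM. Loss of signal fitted against DMSO.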
# [8] = target: human Protein Tyrosine Phosphatase Non-receptor Type 2 (PTPN2), PTPN2 (gene 5771) (UniProt P17706); assay: NVS_ENZ_hPTPN2: NovaScreen (NVS) Enzymatic Assay for human Protein Tyrosine Phosphatase Non-receptor Type 2 (PTPN2) (AID 2283207)
# Chain of human Protein Tyrosine Phosphatase Non-receptor Type 2 (PTPN2), PTPN2 (gene 5771) (P17706 whole entry, looked up): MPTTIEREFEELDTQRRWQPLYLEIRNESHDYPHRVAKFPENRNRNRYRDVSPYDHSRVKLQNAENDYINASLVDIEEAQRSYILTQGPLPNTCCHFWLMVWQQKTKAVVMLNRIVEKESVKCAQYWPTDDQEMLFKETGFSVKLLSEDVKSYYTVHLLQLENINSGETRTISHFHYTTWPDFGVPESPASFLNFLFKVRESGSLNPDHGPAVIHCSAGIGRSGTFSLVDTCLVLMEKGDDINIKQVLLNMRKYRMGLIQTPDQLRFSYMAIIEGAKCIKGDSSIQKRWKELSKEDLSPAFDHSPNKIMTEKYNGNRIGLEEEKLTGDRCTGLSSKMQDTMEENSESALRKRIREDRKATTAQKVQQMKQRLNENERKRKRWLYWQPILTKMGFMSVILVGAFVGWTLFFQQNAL
# Summary of the method: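 Cell-free recombinant enzyme with fluorescent substrate, product separated by electrophoretic mobility shift; read 1 h after dosing. Primary screen single concentration (25 uM) in duplicate; actives followed in concentration series; loss of signal versus DMSO.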
# [9] = target: human Matrix Metalloproteinase-9 (MMP9), MMP9 (gene 4318) (UniProt P14780); assay: NVS_ENZ_hMMP9: NovaScreen (NVS) Enzymatic Assay for human Matrix Metalloproteinase-9 (MMP9) (AID 2283190);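 note: cell-free recombinant MMP9 protease activity read by fluorescent substrate signal; active means inhibition seen as loss of fluorescence signal versus DMSO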
# Chain of human Matrix Metalloproteinase-9 (MMP9), MMP9 (gene 4318) (P14780 whole entry, looked up): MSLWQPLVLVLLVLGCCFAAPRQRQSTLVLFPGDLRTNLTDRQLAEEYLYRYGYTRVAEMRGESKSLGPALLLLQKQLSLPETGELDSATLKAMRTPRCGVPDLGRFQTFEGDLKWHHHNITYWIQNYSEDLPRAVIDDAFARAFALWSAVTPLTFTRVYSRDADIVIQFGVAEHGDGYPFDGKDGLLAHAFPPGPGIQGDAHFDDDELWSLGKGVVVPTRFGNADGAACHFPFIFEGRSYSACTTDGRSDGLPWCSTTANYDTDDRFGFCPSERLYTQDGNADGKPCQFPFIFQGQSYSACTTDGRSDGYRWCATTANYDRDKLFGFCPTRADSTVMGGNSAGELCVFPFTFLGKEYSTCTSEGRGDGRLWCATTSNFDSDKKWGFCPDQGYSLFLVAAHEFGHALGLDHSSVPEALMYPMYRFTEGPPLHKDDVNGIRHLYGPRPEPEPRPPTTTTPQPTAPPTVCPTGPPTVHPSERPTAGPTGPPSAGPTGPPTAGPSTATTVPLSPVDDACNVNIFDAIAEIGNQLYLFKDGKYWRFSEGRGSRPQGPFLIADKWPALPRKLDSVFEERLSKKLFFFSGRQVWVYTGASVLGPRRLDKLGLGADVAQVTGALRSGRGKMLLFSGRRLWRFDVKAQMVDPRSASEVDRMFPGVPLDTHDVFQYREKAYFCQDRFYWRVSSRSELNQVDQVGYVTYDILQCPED
# Summary of the method: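 Cell-free fluorescence-intensity enzyme activity assay using extracted protein, read 1 h after dosing. Loss of signal versus DMSO baseline indicates inhibition; primary screen in duplicate at 25 uM, actives followed up in concentration series.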
# [10] = target: Serine/threonine-protein phosphatase PP1-alpha catalytic subunit (Homo sapiens) (UniProt P62136); assay: NVS_ENZ_hPPP1CA: NovaScreen (NVS) Enzymatic Assay for human Protein Phosphatase 1 Aatalytic subunit Alpha (PPP1CA) (AID 2283200)
# Chain of Serine/threonine-protein phosphatase PP1-alpha catalytic subunit (Homo sapiens) (P62136 whole entry, looked up): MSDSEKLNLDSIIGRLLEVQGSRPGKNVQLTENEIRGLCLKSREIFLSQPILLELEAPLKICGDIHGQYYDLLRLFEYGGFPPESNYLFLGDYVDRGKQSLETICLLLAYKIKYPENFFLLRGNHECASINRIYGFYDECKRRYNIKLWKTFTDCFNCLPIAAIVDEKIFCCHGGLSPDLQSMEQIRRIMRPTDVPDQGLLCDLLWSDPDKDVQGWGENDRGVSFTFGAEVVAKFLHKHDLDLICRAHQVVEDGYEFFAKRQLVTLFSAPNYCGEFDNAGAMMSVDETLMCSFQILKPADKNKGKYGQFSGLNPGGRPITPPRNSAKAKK
# Summary of the method: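 Recombinant enzyme activity read by fluorescence with electrophoretic mobility shift separating substrate from product, 1.33 h after dosing; loss of signal vs DMSO baseline. Primary screen in duplicate at 25 uM; actives retested in concentration-response up to 50 uM.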
# [11] = target: human NIMA (Never In Mitosis Gene A)-Related Kinase 2 (NEK2), NEK2 (gene 4751) (UniProt P51955); assay: NVS_ENZ_hNEK2: NovaScreen (NVS) Enzymatic Assay for human NIMA (Never In Mitosis Gene A)-Related Kinase 2 (NEK2) (AID 2283188)
# Summary of the method: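 Cell-free NEK2 enzyme activity after 1 h exposure, read by fluorescence with electrophoretic mobility shift separating substrate and product. Primary screen in duplicate at 25 uM; actives then run as concentration series. Loss of signal versus DMSO scored.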
# [12] = target: human Phosphoinositide 3-kinase alpha (PI3Ka), PIK3CA (gene 5290) (UniProt P42336); assay: NVS_ENZ_hPI3Ka: NovaScreen (NVS) Enzymatic Assay for human Phosphoinositide 3-kinase alpha (PI3Ka) (AID 2283196)
# Summary of the method: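 Enzyme activity as fluorescence after mobility-shift separation of substrate and product, 1 h reaction, recombinant human PI3Kα; concentration-response to 50 uM max for chemicals passing a 25 uM duplicate screen.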
# [13] = target: human Protein Tyrosine Phosphatase Non-receptor Type 1 (PTPN1), PTPN1 (gene 5770) (UniProt P18031); assay: NVS_ENZ_hPTPN1: NovaScreen (NVS) Enzymatic Assay for human Protein Tyrosine Phosphatase Non-receptor Type 1 (PTPN1) (AID 2283201)
# Summary of the method: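 Cell-free fluorogenic-substrate activity assay on recombinant enzyme, read 1.33 h after dosing by fluorescence and electrophoretic mobility shift; loss of signal vs DMSO baseline. Primary screen in duplicate at 25 uM, hits then run in concentration-response up to 50 uM.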
# [14] = target: Tyrosine-protein phosphatase non-receptor type 11 (Homo sapiens) (UniProt Q06124); assay: NVS_ENZ_hPTPN11: NovaScreen (NVS) Enzymatic Assay for human Protein Tyrosine Phosphatase Non-receptor Type 11 (PTPN11) (AID 2283202)
# Summary of the method: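 Recombinant human PTPN11 activity on a fluorescent substrate, with substrate/product separated by electrophoretic mobility shift; read 0.5 h after dosing, loss of signal vs DMSO. Duplicate 25 uM screen, then concentration-response up to 50 uM.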
# [15] = target: human p21 Activated Kinase 4 (PAK4), PAK4 (gene 10298) (UniProt O96013); assay: NVS_ENZ_hPAK4: NovaScreen (NVS) Enzymatic Assay for human p21 Activated Kinase 4 (PAK4) (AID 2283189)
# Summary of the method: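 Cell-free recombinant human PAK4 activity assay; fluorescent substrate and product separated by electrophoretic mobility shift, read 1 h after dosing. Initially tested in duplicate at 25 uM, relative to DMSO baseline.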
# [16] = target: PPP2CA (gene 5515) (UniProt P67775); assay: NVS_ENZ_hPPP2CA: NovaScreen (NVS) Enzymatic Assay for human Protein Phosphatase 2 Aatalytic subunit Alpha (PPP2CA) (AID 2283199)
# Summary of the method: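 Recombinant human PPP2CA with fluorescent substrate; product separated from substrate by electrophoretic mobility shift, read 1.33 h after dosing. Duplicate single-point at 25 uM, then singleton concentration-response up to 50 uM; loss of signal versus DMSO.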
# [17] = target: human Phosphatase and Tensin Homolog (PTEN), PTEN (gene 5728) (UniProt P60484); assay: NVS_ENZ_hPTEN: NovaScreen (NVS) Enzymatic Assay for human Phosphatase and Tensin Homolog (PTEN) (AID 2283203)
# Chain of human Phosphatase and Tensin Homolog (PTEN), PTEN (gene 5728) (P60484 whole entry, looked up): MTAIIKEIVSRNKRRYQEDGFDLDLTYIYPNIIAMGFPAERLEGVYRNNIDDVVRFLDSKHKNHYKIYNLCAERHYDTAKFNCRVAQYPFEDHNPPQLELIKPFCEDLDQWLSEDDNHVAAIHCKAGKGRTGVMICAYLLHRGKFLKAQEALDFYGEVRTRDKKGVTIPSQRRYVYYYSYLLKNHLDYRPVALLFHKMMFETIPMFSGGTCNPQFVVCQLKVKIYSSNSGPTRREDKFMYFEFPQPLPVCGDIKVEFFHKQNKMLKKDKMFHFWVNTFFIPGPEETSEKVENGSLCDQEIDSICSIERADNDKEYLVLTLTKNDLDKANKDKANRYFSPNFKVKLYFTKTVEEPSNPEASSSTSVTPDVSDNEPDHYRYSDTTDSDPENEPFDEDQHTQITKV
# Summary of the method: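 Cell-free recombinant human PTEN with fluorescent substrate; product separated by electrophoretic mobility shift and read by fluorescence 1 h after dosing. Primary screen in duplicate at 25 uM, actives followed in concentration series versus DMSO.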
# [18] = target: Tyrosine-protein phosphatase non-receptor type 12 (Homo sapiens) (UniProt Q05209); assay: NVS_ENZ_hPTPN12: NovaScreen (NVS) Enzymatic Assay for human Protein Tyrosine Phosphatase Non-receptor Type 12 (PTPN12) (AID 2283204)
# Chain of Tyrosine-protein phosphatase non-receptor type 12 (Homo sapiens) (Q05209 whole entry, looked up): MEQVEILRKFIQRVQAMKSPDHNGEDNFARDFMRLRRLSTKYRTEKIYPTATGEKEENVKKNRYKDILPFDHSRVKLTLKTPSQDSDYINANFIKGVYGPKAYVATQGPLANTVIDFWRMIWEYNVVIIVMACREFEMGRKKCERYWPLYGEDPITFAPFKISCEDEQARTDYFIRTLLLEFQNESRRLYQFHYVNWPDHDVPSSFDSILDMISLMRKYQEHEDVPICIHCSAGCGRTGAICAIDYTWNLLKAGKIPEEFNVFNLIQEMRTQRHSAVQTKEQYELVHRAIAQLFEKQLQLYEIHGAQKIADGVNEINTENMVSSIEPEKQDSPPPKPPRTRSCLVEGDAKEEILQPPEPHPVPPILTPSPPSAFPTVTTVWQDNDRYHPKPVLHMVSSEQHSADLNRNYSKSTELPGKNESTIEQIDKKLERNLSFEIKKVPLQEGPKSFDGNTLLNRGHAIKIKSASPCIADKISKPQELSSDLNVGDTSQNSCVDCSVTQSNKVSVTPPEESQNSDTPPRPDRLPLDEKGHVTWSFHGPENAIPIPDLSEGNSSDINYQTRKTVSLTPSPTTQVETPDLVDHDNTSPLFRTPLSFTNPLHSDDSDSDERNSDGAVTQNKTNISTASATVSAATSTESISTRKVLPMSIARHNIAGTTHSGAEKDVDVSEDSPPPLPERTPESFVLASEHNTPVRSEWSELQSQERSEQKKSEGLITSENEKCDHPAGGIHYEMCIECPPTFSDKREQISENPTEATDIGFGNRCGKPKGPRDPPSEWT
# Summary of the method: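 Single-concentration duplicates (25 uM) preceded singleton concentration-response up to 50 uM for chemicals passing threshold. Cell-free recombinant PTPN12 activity was read 1.33 h after dosing via fluorescence after mobility-shift separation; loss of signal versus DMSO.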
# [19] = target: human Protein Tyrosine Phosphatase Non-receptor Type 4 (PTPN4), PTPN4 (gene 5775) (UniProt P29074); assay: NVS_ENZ_hPTPN4: NovaScreen (NVS) Enzymatic Assay for human Protein Tyrosine Phosphatase Non-receptor Type 4 (PTPN4) (AID 2283208)
# Chain of human Protein Tyrosine Phosphatase Non-receptor Type 4 (PTPN4), PTPN4 (gene 5775) (P29074 whole entry, looked up): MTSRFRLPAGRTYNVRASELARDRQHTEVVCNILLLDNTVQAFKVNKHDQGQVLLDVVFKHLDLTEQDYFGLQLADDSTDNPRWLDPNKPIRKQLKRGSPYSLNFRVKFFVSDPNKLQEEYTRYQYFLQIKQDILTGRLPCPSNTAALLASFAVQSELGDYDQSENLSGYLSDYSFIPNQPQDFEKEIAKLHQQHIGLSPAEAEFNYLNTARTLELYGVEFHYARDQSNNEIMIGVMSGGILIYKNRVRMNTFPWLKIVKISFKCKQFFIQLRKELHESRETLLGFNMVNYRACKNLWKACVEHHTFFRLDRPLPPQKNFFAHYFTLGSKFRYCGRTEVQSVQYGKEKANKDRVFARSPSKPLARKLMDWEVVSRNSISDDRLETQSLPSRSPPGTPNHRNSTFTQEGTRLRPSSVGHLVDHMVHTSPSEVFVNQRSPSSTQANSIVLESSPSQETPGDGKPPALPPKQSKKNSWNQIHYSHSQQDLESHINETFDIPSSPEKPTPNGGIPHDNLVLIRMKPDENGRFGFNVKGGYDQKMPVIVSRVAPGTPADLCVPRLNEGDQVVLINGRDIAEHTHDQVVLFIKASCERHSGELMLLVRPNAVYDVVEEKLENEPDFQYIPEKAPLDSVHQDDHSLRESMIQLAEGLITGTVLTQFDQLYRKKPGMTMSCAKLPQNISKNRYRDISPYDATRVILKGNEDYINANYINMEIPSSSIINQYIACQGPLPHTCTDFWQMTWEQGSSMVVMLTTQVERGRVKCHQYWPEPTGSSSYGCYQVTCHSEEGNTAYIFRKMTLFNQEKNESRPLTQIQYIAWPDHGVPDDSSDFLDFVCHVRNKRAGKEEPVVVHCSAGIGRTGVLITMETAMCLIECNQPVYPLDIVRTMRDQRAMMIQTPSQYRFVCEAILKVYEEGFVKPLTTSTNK
# Summary of the method: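 Cell-free assay of PTPN4 expressed in Sf9 cells, using a fluorescent substrate with product separated by mobility shift; read 1.33 h after dosing. Single-point screen at 25 uM, then concentration-response up to 50 uM. Loss of signal relative to DMSO.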
smiles,measurement,setting,value
CCNc1nc(Cl)nc(NC(C)(C)C#N)n1,AC50,[1],0.39 µM (active)
same,AC50,[2],13.6 µM (active)
same,outcome,[3],inactive
Nc1c(Cl)cc([N+](=O)[O-])cc1Cl,outcome,[4],inactive
same,outcome,[5],inactive
same,outcome,[6],inactive
same,AC50,[7],25 µM (active)
same,outcome,[8],inactive
CCCOCC(=Nc1ccc(Cl)cc1C(F)(F)F)n1ccnc1,outcome,[9],inactive
same,outcome,[1],inactive
CCOP(=O)(OCC)Oc1cc(C)nc(C(C)C)n1,outcome,[4],inactive
same,outcome,[10],inactive
CNC(=O)ON=C(C)SC,outcome,[11],inactive
same,outcome,[12],inactive
S=C1NCCN1,outcome,[4],inactive
same,outcome,[9],inactive
same,outcome,[6],inactive
same,outcome,[13],inactive
same,outcome,[14],inactive
same,outcome,[8],inactive
CCOC(=O)CC(SP(=O)(OC)OC)C(=O)OCC (stereo not given),outcome,[9],inactive
same,outcome,[10],inactive
C[Si](Cn1cncn1)(c1ccc(F)cc1)c1ccc(F)cc1,AC50,[1],7.33 µM (active)
same,outcome,[2],inactive
CC[C@H](C)[C@H]1O[C@]2(C=C[C@@H]1C)C[C@@H]1C[C@@H](C/C=C(\C)[C@@H](O[C@H]3C[C@H](OC)[C@@H](O[C@H]4C[C@H](OC)[C@@H](NC)[C@H](C)O4)[C@H](C)O3)[C@@H](C)/C=C/C=C3\CO[C@@H]4[C@H](O)C(C)=C[C@@H](C(=O)O1)[C@]34O)O2,outcome,[15],inactive
same,outcome,[9],inactive
same,AC50,[1],25 µM (active)
same,AC50,[2],39.3 µM (active)
same,AC50,[12],7.94 µM (active)
same,AC50,[16],16.8 µM (active)
same,AC50,[17],0.0045 µM (active)
CCOP(=S)(OCC)Oc1cc(C)nc(C(C)C)n1,outcome,[1],inactive
same,outcome,[8],inactive
CCOP(=S)(Oc1cnc(C(C)(C)C)nc1)OC(C)C (stereo not given),outcome,[16],inactive
CC(C)[C@H](C(=O)O[C@H](C#N)c1cccc(Oc2ccccc2)c1)c1ccc(Cl)cc1,outcome,[17],inactive
COc1cc(OC)nc(Sc2cccc(Cl)c2C(=O)O)n1,outcome,[18],inactive
CCCCSP(=O)(SCCCC)SCCCC,outcome,[18],inactive
CCc1cccc(CC)c1N(COC)C(=O)CCl,outcome,[8],inactive
N#CSCSC#N,outcome,[19],inactive
CCCOc1nn(C(=O)NS(=O)(=O)c2ccccc2C(=O)OC)c(=O)n1C,outcome,[19],inactive
